This note sets out measurements from PubChem BioAssay AID602364 (National Center for Advancing Translational Sciences (NCATS), 2012).

Records with an inconclusive call do not appear. Activity calls are given as the source filed them. Calls come from the whole dose curve; as a rule, active = well fitted inhibition curve with a large enough effect; inconclusive = small, poorly fitted or top-dose-only effect; inactive = flat fitted curve, though single readings scatter.

The target of this assay is Luciferin 4-monooxygenase (Photinus pyralis) (UniProt P08659). Put plainly: FLuc inhibitory activity for the follow-up compounds in a biochemical assay with 1mM ATP. Conditions: purified P. pyralis luciferase, luminescence; series mostly up to 57.5 µM. An excerpt: NCGC Assay Overview: Firefly (Photinus pyralis) luciferase is one of the most commonly used transcriptional reporters. It is considered one of the more dynamically responsive reporters - that is, responsive to changes in reporter transcription - as it requires no post-translational modifications and is enzymatically active directly after protein synthesis (Wood, 1998). With no endogenous expression in mammalian cells and without the requirement of external excitation, it offers very little background signal, thus generally providing excellent signal to background for most assays. Previous profiling work to determine the prevalence of compounds that affect FLuc enzymatic activity (PubChem AID 411) identified that ~3% of the MLSMR library (then at ~72K) inhibited FLuc. […] Of the compounds identified in this profile that inhibited FLuc, 151 compounds were selected for further analysis, in an effort to better understand their mode of inhibiting FLuc. The assay described here was to determine the activity of the compounds in a FLuc assay that contained a KM concentration of D-luciferin and a high concentration (1mM) of ATP.
Chain of Luciferin 4-monooxygenase (Photinus pyralis) (P08659 whole entry, looked up): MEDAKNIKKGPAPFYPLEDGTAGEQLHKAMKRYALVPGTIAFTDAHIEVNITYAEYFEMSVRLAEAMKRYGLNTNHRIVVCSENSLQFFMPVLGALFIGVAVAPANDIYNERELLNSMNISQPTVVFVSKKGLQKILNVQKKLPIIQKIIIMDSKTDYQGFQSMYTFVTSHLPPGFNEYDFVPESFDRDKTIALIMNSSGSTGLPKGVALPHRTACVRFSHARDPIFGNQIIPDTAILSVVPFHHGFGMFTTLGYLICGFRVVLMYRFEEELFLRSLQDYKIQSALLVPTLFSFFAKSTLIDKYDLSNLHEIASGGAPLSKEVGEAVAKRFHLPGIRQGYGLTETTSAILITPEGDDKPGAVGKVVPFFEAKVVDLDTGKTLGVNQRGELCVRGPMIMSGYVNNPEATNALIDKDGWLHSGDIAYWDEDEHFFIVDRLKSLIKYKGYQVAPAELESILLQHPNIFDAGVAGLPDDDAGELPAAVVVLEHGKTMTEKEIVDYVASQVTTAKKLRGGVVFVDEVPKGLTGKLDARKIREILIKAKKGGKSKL
NCGC Assay Protocol Summary: Reagents: 50mM Tris acetate, pH 7.5; 10mM Mg acetate; 10uM D-luciferin (Sigma #L9504); 1mM ATP; 0.01% Tween-20; 0.05% BSA; 10nM P. pyralis luciferase (Sigma #L9506) Control compounds used were two known firefly luciferase inhibitors (3-(5-(3-chlorophenyl)-1,2,4-oxadiazol-3-yl)benzoic acid and 5-(2-fluorophenyl)-3-phenyl-1,2,4-oxadiazole), and DMSO. Three microliters containing firefly luciferase substrates in buffer (final concentrations: 50mM Tris acetate, pH 7.5, 10mM Mg acetate, 0.01% Tween-20, 0.05% BSA, 10uM D-luciferin, 1mM ATP) are dispensed into each well of a Greiner white, solid-bottom 1536-well format plate using a flying reagent dispenser (FRD). These assay plates were then treated with 23nL of compound or DMSO using a Kalypsys pin tool, which allows for delivery of a 12-point intraplate titration of each compound to the assay plate (quantitative HTS), with a final compound concentrations ranging from approximately ~60uM to 0.3nM. One microliter of firefly luciferase in […] Tris-acetate buffer was then delivered by FRD to each well for a final enzyme concentration of 10nM. Luciferase activity was then measured using a ViewLux CCD imager (PerkinElmer), with an average exposure time of 2-30 seconds (2X binning, medium/high gain).
`Cc1ccc(C(=O)O/N=C(\N)c2ccccn2)cc1`: the Potency is 7.3 nM (active).
Regarding `CC(C)(C)NC(=O)c1ccccc1-c1nc2ccccc2s1`, the Potency result was “inactive”.
To `O=C(O)c1cccc(NC(=O)c2cccc(S(=O)(=O)N3CCc4ccccc43)c2)c1` belongs 18300 nM (active).
To `Cc1ccc2sc(-c3ccc(NC(=O)c4cc(-n5cnnc5)ccc4Cl)cc3)nc2c1` belongs 1630 nM (active); to `Nc1ccccc1-c1nc2ccccc2s1`, 2910 nM (active).
Regarding `O=C(Cc1ccccc1)Nc1ccccc1C(=O)Nc1ccc(C(=O)O)cc1`, the Potency result is “inactive”.
The value for `CC(C)C(=O)Nc1cccc(C(=O)Nc2ccccc2C(=O)O)c1` was 11600 nM (active).
Take `O=C(Nc1ccccc1-c1nc2ccccc2s1)c1ccc(Br)o1`: the Potency entry was “inactive”.
`Cc1ccc(NS(=O)(=O)c2ccc(Cl)c(C(=O)Nc3cccc(C(=O)O)c3)c2)cc1`: the Potency result was “inactive”.
To `O=C(O)c1ccc(NC(=O)c2cc(S(=O)(=O)N3CCCCC3)c(Cl)cc2Cl)cc1` belongs “inactive”.
Take `CCOc1c(Cl)cc(C(=O)Nc2ccccc2C(=O)O)cc1Cl`: the Potency was 18300 nM (active).
Regarding `O=C(O)c1cccc(NC(=O)c2cccc(S(=O)(=O)N3CCc4ccccc4C3)c2)c1`, the Potency was 18300 nM (active).
To `Cc1ccc(C(=O)Nc2cccc(C(=O)O)c2)cc1` belongs 651 nM (active); to `O=C(Nc1c(Cl)cc(Cl)cc1-c1nc2ccccc2s1)c1ccc(Br)o1`, “inactive”.
To `CCOc1ccc2nc(NC(=O)c3ccoc3C)sc2c1` belongs 130 nM (active); to `COc1ccc2nc(NC(=O)c3ccc4ncsc4c3)sc2c1`, 1460 nM (active).
The value for `Cc1ccc2nc(-c3ccc(N)cc3)sc2c1` was 23.1 nM (active); that for `CCOc1ccc2nc(NC(=O)c3cc([N+](=O)[O-])ccc3N3CCOCC3)sc2c1` was “inactive”; that for `Cc1ccccc1C(=O)Nc1cccc(C(=O)Nc2ccccc2C(=O)O)c1` was 32600 nM (active).
Regarding `Cc1ccc(C(=O)Nc2cccc(C(=O)O)c2)cc1S(=O)(=O)N1CCOCC1`, the Potency was 3260 nM (active).
To `O=C(Nc1ccccc1C(=O)O)c1cc(S(=O)(=O)NCc2ccccc2)ccc1Cl` belongs “inactive”.
The value for `COc1ccc(-c2nc3ccccc3s2)cc1O` was 25.9 nM (active).
To `CC(C)c1ccc(-c2nc3ccccc3s2)cc1` belongs 41.1 nM (active); to `Cc1ccc(C(=O)Nc2ccc(C(=O)O)cc2)cc1S(=O)(=O)Nc1ccccc1`, “inactive”.
For the compound `COc1cc(OC)cc(-c2nc3ccccc3s2)c1`, the Potency was 4110 nM (active).
Consider `Cc1ccc(S(=O)(=O)N2CCN(C(=O)c3ccccc3-c3nc4ccccc4s3)CC2)c(C)c1`, for which the Potency result was “inactive”.
Consider `COc1cccc(-c2nc3ccccc3s2)c1`, for which the Potency is 326 nM (active).
To `CCOc1ccc(C(=O)Nc2ccccc2C(=O)O)cc1` belongs 1830 nM (active); to `Cc1c(NC(=O)C(C)(C)C)cccc1-c1nc2ccccc2s1`, 25900 nM (active).
To `COc1ccc2nc(NC(=O)c3cccs3)sc2c1` belongs 7300 nM (active); to `Cc1ccc(C(=O)Nc2cccc(C(=O)O)c2)cc1S(=O)(=O)N1CCCC1`, 461 nM (active).
Regarding `O=C(Nc1ccccc1C(=O)O)c1cc(S(=O)(=O)Nc2cccc(F)c2)ccc1Cl`, the Potency entry is “inactive”.
To `CN=c1scc(-c2ccccc2F)n1/N=C/c1ccc[nH]1` belongs 58 nM (active).
To `O=C(Nc1ccccc1C(=O)O)c1ccc(NC(=O)C2CCCO2)cc1` (stereo not given) belongs 20600 nM (active); to `O=C(Nc1ccccc1C(=O)O)c1cc(S(=O)(=O)Nc2ccccc2)ccc1Cl`, “inactive”.
The value for `COc1ccc2nc(NC(=O)CCc3ccc(OC)c(OC)c3)sc2c1` was “inactive”; that for `CCOc1ccc(C(=O)Nc2cccc(C(=O)O)c2)cc1Cl` was 580 nM (active).
Regarding `Cc1c(C)c2ccc(OCC(=O)Nc3ccccn3)c(C)c2oc1=O`, the Potency is 8.2 nM (active).
For the compound `O=C(Nc1cccc(-c2nc3ccccc3s2)c1)c1cc(-n2cnnc2)ccc1Cl`, the Potency is 9190 nM (active).
Take `O=C(O)c1cccc(NC(=O)c2cccc(S(=O)(=O)N3CCCCC3)c2)c1`: the Potency was 2310 nM (active).
